The values that follow come from PubChem BioAssay AID720690 (Broad Institute, 2013).

Results with a measured potency or affinity are listed apart. The source made the active and inactive calls.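 The calls were made as follows: active = every repeat run showing a signal drop whose fitted half-maximal concentration is at most twice the top tested concentration; inconclusive = repeat runs disagree, or flat partial drop, or poor fit; inactive = the rest.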

The nature of this experiment: general mammalian cell viability loss – activator set, cherry-pick, cytotoxicity control for miR-122 modulator project, dose response (AID 720690).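 Also: 0% = neutral control wells and -100% = MG132 cytotoxic control wells.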 As to conditions: HEK293T viability, CellTiter-Glo luminescence, 48 h; series mostly up to 26 µM; activity change, negative = cytotoxicity: at the top concentration.
`Cc1nn(C)cc1NC(=O)C[C@@H]1CC[C@@H]2[C@H](COc3ccc(NC(=O)Nc4cccc(Cl)c4)cc3C(=O)N2C)O1`: the “activity change, negative = cytotoxicity” value was 5.79% (inactive). The same measure, in the same setting: with `CCCNC(=O)C[C@@H]1CC[C@@H]2[C@@H](COc3ccc(NC(=O)Nc4ccccc4F)cc3C(=O)N2C)O1` the figure was 6.7% (inactive); with `CC(=O)Nc1ccc(S(=O)(=O)Nc2ccc(S(=O)(=O)Nc3nc(C)cc(C)n3)cc2)cc1`, -10.1% [at 12 µM] (inactive). On the same count and under the same terms, the same measure for `CCC(=O)N1[C@H](CO)[C@H](c2ccccc2)[C@H]1CNC(=O)CN1CCOCC1`: -16.4% (inactive); for `C/C=C/c1ccc([C@H]2[C@@H](CO)N(Cc3ccccn3)[C@H]2CNC(=O)CC)cc1`: -6.36% (inactive); for `CNC(=O)C[C@@H]1CC[C@@H]2[C@H](COc3ccc(NC(=O)NC(C)C)cc3C(=O)N2C)O1`: -16.3% (inactive).

For `CN1C(=O)c2cc(NC(=O)c3cccs3)ccc2OC[C@H]2O[C@@H](CC(=O)N3CCCCC3)CC[C@H]21`, the “activity change, negative = cytotoxicity” value was -11% (inactive).

In the case of `CCNC(=O)Nc1ccc2c(c1)C(=O)N(C)[C@H]1CC[C@H](CC(=O)Nc3cccc(F)c3)O[C@@H]1CO2`, the “activity change, negative = cytotoxicity” value is -2.47% (inactive). For the compound `CN1C(=O)c2cc(NC(=O)c3cccc(F)c3)ccc2OC[C@@H]2O[C@H](CC(=O)NC3CCC3)CC[C@@H]21`, the outcome was inactive. For `Cc1cc(C)n(C(=O)Cn2nc(C)c(Br)c2C)n1`, the “activity change, negative = cytotoxicity” value is 13.1% (inactive). The same measure, in the same setting: the same measure for `CC(C)C#Cc1ccc2c(c1)O[C@H](CN(C)C(=O)c1ccncc1)[C@H](C)CN([C@H](C)CO)S2(=O)=O`: 1.9% (inactive); for `COc1cccc(S(=O)(=O)N(C)C[C@@H]2Oc3cc(C4=CCCC4)ccc3S(=O)(=O)N([C@H](C)CO)C[C@@H]2C)c1`: -35.5% (inactive); for `CNC(=O)C[C@H]1CC[C@@H]2[C@H](COc3ccc(NC(=O)c4cccc(OC)c4)cc3C(=O)N2C)O1`: -2.16% [at 23.5 µM] (inactive).

`CN1C(=O)c2cc(NC(=O)Cc3ccccc3)ccc2OC[C@H]2O[C@@H](CC(=O)NC3CCC3)CC[C@H]21`: the “activity change, negative = cytotoxicity” value was 1.24% (inactive). Still for that read-out and setting: with `CC(C)CC#Cc1ccc2c(c1)O[C@H](CN(C)C(=O)c1cnccn1)[C@H](C)CN([C@@H](C)CO)S2(=O)=O` the figure was 2.29% (inactive); with `C[C@H](CO)N1C[C@H](C)[C@@H](CN(C)CC2CCCCC2)Oc2c(NS(=O)(=O)c3cccs3)cccc2C1=O`, 11% (inactive).

With `Cc1cc(C)cc(NC(=O)Nc2ccc3c(c2)C(=O)N(C)[C@@H]2CC[C@H](CC(=O)O)O[C@@H]2CO3)c1`, the “activity change, negative = cytotoxicity” value was 5.14% (inactive).

In the case of `CNC(=O)C[C@H]1CC[C@@H]2[C@H](COc3ccc(NS(=O)(=O)c4ccc(F)cc4)cc3C(=O)N2C)O1`, the “activity change, negative = cytotoxicity” value was 3.09% (inactive). The same measure, in the same setting: the same measure for `C[C@@H]1CN([C@H](C)CO)S(=O)(=O)c2ccc(C3=CCCCC3)cc2O[C@@H]1CN(C)C(=O)Nc1ccc2c(c1)OCO2`: -32.2% (inactive); for `CC(=O)N(C)C[C@@H]1[C@@H](c2ccccc2)[C@H](CO)N1C(=O)C1CCC1`: -7.02% (inactive); for `Cc1cc(C(F)F)n2ncc(C(=O)NCCc3ccccc3Cl)c2n1`: -0.237% (inactive).

With `CCOc1ccc2nc(NS(=O)(=O)c3cccs3)sc2c1`, the “activity change, negative = cytotoxicity” value is 4.68% (inactive).

Consider `COC(=O)C[C@H]1CC[C@H]2[C@H](COc3ccc(NC(=O)c4cscn4)cc3C(=O)N2C)O1`, for which the “activity change, negative = cytotoxicity” value was -12.2% (inactive).

Take `Cc1ccc(S(=O)(=O)NCCCNS(C)(=O)=O)cc1`: the “activity change, negative = cytotoxicity” value was 7.67% (inactive). Still for that read-out and setting: the same measure for `O=C(c1cccc(F)c1)N1C[C@@H]2[C@H](c3ccccc31)[C@H](CO)N2C(=O)Cc1ccccc1`: -12.1% (inactive); for `COc1cccc(-c2ccc3c(c2)O[C@H](CN(C)C(=O)C2CCOCC2)[C@H](C)CN([C@@H](C)CO)S3(=O)=O)c1`: -9.25% (inactive). On to `CCCNC(=O)N1[C@@H]2CN(C(=O)c3ccccc3)c3ccccc3[C@@H]2[C@@H]1CO`, for which the “activity change, negative = cytotoxicity” value was 3.85% (inactive). Regarding `CNC(=O)C[C@@H]1CC[C@@H]2[C@@H](COc3ccc(NC(=O)Nc4ccc(F)c(F)c4)cc3C(=O)N2C)O1`, the “activity change, negative = cytotoxicity” value is 15.3% (inactive).

As to `C/C=C/c1ccc([C@H]2[C@H](CO)N[C@@H]2CN(CC)C(=O)c2cccnc2)cc1`, the “activity change, negative = cytotoxicity” value was -12.1% (inactive).

Turning to `CCCC(=O)Nc1ccc2c(c1)C(=O)N(C)[C@@H]1CC[C@H](CC(=O)Nc3cn(C)nc3C)O[C@@H]1CO2`, the “activity change, negative = cytotoxicity” value was 9.32% [at 23.5 µM] (inactive).

Consider `CNC(=O)c1nc(C)n(-c2cc(Cl)cc(Cl)c2)n1`, for which the “activity change, negative = cytotoxicity” value is 17.7% (inactive). Same read-out and setting: the same measure for `C[C@@H]1CN([C@@H](C)CO)S(=O)(=O)c2ccc(C3=CCCC3)cc2O[C@@H]1CN(C)C(=O)c1ccc(F)cc1`: -11.3% (inactive); for `Cc1nn(C)cc1NC(=O)C[C@H]1CC[C@@H]2[C@H](COc3ccc(NC(=O)Nc4cccc(Cl)c4)cc3C(=O)N2C)O1`: 3.12% (inactive).

In the case of `O=CN1CCN(C(=O)c2ccccc2F)CC1`, the “activity change, negative = cytotoxicity” value was 16.3% (inactive). The same measure, in the same setting: the same measure for `C[C@@H]1CN([C@H](C)CO)S(=O)(=O)c2ccc(C#CC3CC3)cc2O[C@@H]1CN(C)C(=O)c1cccc(F)c1`: -31.4% (inactive).
